Values without a mark were called inactive. Results filed as inconclusive are left out. Where a call stands in place of a potency, no number is given. Calls of active or inactive are those of the source. The call rests on the fitted dose curve; in most records, active means well fitted curve in the direction sought with a large enough effect in the repeat runs; inconclusive means weak or mixed curves; inactive means no such curve, though single readings can be large; an effect the other way counts as inactive or inconclusive.
Further: nearly all actives have a fitted effect of over 50% in size.

The first assay can be described thus: qHTS RealTime-Glo MT Cell Viability Assay in HepG2 cells - 24 hour (AID 1224867). The settings on record: RealTime-Glo luminescence; series mostly up to 76.8 µM. The gist of the method:
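Luminescence read-out: viable HepG2 cells reduce a prosubstrate to a NanoLuc substrate, giving a signal proportional to live cell number. Reads taken at 0, 8, 16, 24, 32 and 40 h of compound exposure at 37 C.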
As for `CC(C)=CC1CC(C)CCO1` (configuration not stated), the Potency entry was “inactive”.

Regarding `O=C1OC(=O)c2ccc3c4c(ccc1c24)C(=O)OC3=O`, the Potency entry was “inactive”.

`CC1CCCCC1`: the Potency result was “inactive”.

For the molecule `Cc1cc(C)c(C=O)c(C)c1`, the Potency result is “inactive”.

As for `Clc1nc2ccccc2s1`, the Potency entry is “inactive”.

Regarding `Cc1cn[nH]c1`, the Potency result is “inactive”.

Take `CCCC(C)CCC(C)=O` (configuration not stated): the Potency result was “inactive”.

Take `Cc1cccc(Br)c1`: the Potency result is “inactive”.

Take `O=CC1CC1`: the Potency result is “inactive”.

Take `OCCCc1cccnc1`: the Potency entry is “inactive”.

`OCCC(O)CO` (configuration not stated): the Potency entry was “inactive”.

With `COC(=O)CC#N`, the Potency result is “inactive”.

As to `O=C(O)CCCCCCC(=O)O`, the Potency result is “inactive”.

As to `COc1ccccc1C=O`, the Potency entry was “inactive”.

As for `Clc1cccnc1`, the Potency result was “inactive”.

On to `CCOB(OCC)OCC`, for which the Potency entry is “inactive”.

For the molecule `CC(=O)C=O`, the Potency entry is “inactive”.

For `CCC(=O)CC(C)CC` (configuration not stated), the activity change, negative = cytotoxicity is -0.146% [at 0.29 µM].

For the molecule `CCN(CC)CCCN(c1ccccc1)C1Cc2ccccc2C1`, the Potency entry was “inactive”.

For `O=C=NCc1cccc(CN=C=O)c1`, the activity change, negative = cytotoxicity was 1.03% [at 15.8 µM].

`COc1ccc(C#N)cc1`: the Potency result is “inactive”.

On to `CCCCCCCCC(C)=O`, for which the Potency result was “inactive”.

`CCc1ccc(O)c(C(C)(C)C)c1`: the Potency entry was “inactive”.

On to `CCCCCCCC/C=C\CCCCCCCC(=O)OCCOC(=O)CCCCCCC/C=C\CCCCCCCC`, for which the Potency result is “inactive”.

Take `CCCCCCCCCCCCCc1ccccc1`: the Potency result was “inactive”.

For the molecule `CCOC(=O)CN`, the Potency result was “inactive”.

Take `Cc1c(C(=O)O)cccc1[N+](=O)[O-]`: the Potency result is “inactive”.

As to `CCc1ccc(C)nc1`, the Potency entry was “inactive”.

Turning to `COc1cccc(O)c1`, the Potency entry was “inactive”.

For the molecule `CC(=O)O[C@@H]1C[C@@H]2CC[C@@]1(C)C2(C)C`, the Potency result was “inactive”.

For `OCCN1CN(CCO)CN(CCO)C1`, the Potency result is “inactive”.

Consider `CCCCCCCC(C)=O`, for which the Potency entry is “inactive”.

As for `CCCCCCCC(OC)OC`, the Potency result was “inactive”.

`C=CC(C)C#N` (configuration not stated): the Potency result was “inactive”.

Consider `CCC(=O)OCCc1ccccc1`, for which the Potency entry is “inactive”.

For the molecule `O=S(O)O`, the activity change, negative = cytotoxicity is 3.99% [at 15.8 µM].

The next assay can be described thus: qHTS RealTime-Glo MT Cell Viability Assay in HEK293 cells - 32 hour (AID 1224868). Further: top concentration of the series differs between compounds. Particulars: RealTime-Glo luminescence; series mostly up to 76.8 µM. The gist of the method:
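Nonlytic real-time viability readout: viable cells convert prosubstrate to NanoLuc substrate, giving luminescence proportional to live cell number. HEK293, 600 cells/well, compound added after 5 h, continuous culture at 37 C.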
In the case of `CC(C)=CC1CC(C)CCO1` (configuration not stated), the Potency result was “inactive”.

For the molecule `O=C1OC(=O)c2ccc3c4c(ccc1c24)C(=O)OC3=O`, the Potency result is “inactive”.

On to `CC1CCCCC1`, for which the Potency result is “inactive”.

With `Cc1cc(C)c(C=O)c(C)c1`, the Potency entry is “inactive”.

Regarding `Clc1nc2ccccc2s1`, the Potency entry was “inactive”.

For `Cc1cn[nH]c1`, the Potency entry is “inactive”.

As to `O=CC1CC1`, the Potency result was “inactive”.

For the molecule `OCCCc1cccnc1`, the Potency entry was “inactive”.

Take `OCCC(O)CO` (configuration not stated): the Potency result is “inactive”.

For `COC(=O)CC#N`, the Potency entry is “inactive”.

As to `O=C(O)CCCCCCC(=O)O`, the Potency result is “inactive”.

With `COc1ccccc1C=O`, the Potency result is “inactive”.

In the case of `CC(=O)C=O`, the Potency entry was “inactive”.

Consider `CCC(=O)CC(C)CC` (configuration not stated), for which the activity change, negative = cytotoxic was 3.77% [at 0.29 µM].

`O=C=NCc1cccc(CN=C=O)c1`: the activity change, negative = cytotoxic was 6.09% [at 15.8 µM].

For `COc1ccc(C#N)cc1`, the Potency entry is “inactive”.

Turning to `CCCCCCCCC(C)=O`, the Potency entry was “inactive”.

For `CCc1ccc(O)c(C(C)(C)C)c1`, the Potency result was “inactive”.

Turning to `CCCCCCCC/C=C\CCCCCCCC(=O)OCCOC(=O)CCCCCCC/C=C\CCCCCCCC`, the Potency entry is “inactive”.

Consider `CCCCCCCCCCCCCc1ccccc1`, for which the Potency result is “inactive”.

Consider `CCOC(=O)CN`, for which the Potency entry is “inactive”.

Turning to `CCc1ccc(C)nc1`, the Potency entry was “inactive”.

Take `COc1cccc(O)c1`: the Potency result was “inactive”.

In the case of `CC(=O)O[C@@H]1C[C@@H]2CC[C@@]1(C)C2(C)C`, the Potency entry is “inactive”.

Turning to `OCCN1CN(CCO)CN(CCO)C1`, the Potency result is “inactive”.

`CCCCCCCC(C)=O`: the Potency result was “inactive”.

For `CCCCCCCC(OC)OC`, the Potency result is “inactive”.

In the case of `C=CC(C)C#N` (configuration not stated), the Potency entry is “inactive”.

For the molecule `CCC(=O)OCCc1ccccc1`, the Potency result is “inactive”.

For the molecule `O=S(O)O`, the activity change, negative = cytotoxic was 13.4% [at 15.8 µM].

The next assay is described as follows: A CellTox Green Cytotoxicity Assay to monitor cytotoxicity in HEK293 cells - 0 hour (AID 1224869). Particulars: CellTox Green fluorescence; series mostly up to 76.8 µM. The gist of the method: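 HEK293 cells premixed with CellTox Green dye were seeded at 600 cells/well and left 5 h at 37 C/5% CO2 before pin transfer of 23 nL compound in DMSO. Fluorescence from dye bound to dead-cell DNA was read during 40 h treatment.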
As for `CC(C)=CC1CC(C)CCO1` (configuration not stated), the Potency result is “inactive”.

For `O=C1OC(=O)c2ccc3c4c(ccc1c24)C(=O)OC3=O`, the Potency entry was “inactive”.

In the case of `CC1CCCCC1`, the Potency result was “inactive”.

Regarding `Cc1cc(C)c(C=O)c(C)c1`, the Potency result is “inactive”.

`Clc1nc2ccccc2s1`: the Potency result is “inactive”.

Consider `Cc1cn[nH]c1`, for which the Potency entry is “inactive”.

For `CCCC(C)CCC(C)=O` (configuration not stated), the Potency entry was “inactive”.

As to `Cc1cccc(Br)c1`, the Potency entry was “inactive”.

With `O=CC1CC1`, the Potency result is “inactive”.

Regarding `OCCCc1cccnc1`, the Potency entry is “inactive”.

As for `OCCC(O)CO` (configuration not stated), the Potency entry is “inactive”.

`COC(=O)CC#N`: the Potency entry was “inactive”.

Turning to `O=C(O)CCCCCCC(=O)O`, the Potency entry is “inactive”.

Take `COc1ccccc1C=O`: the Potency result was “inactive”.

Regarding `Clc1cccnc1`, the Potency result was “inactive”.

In the case of `CCOB(OCC)OCC`, the Potency result was “inactive”.

Consider `CC(=O)C=O`, for which the Potency entry is “inactive”.

For the molecule `CCC(=O)CC(C)CC` (configuration not stated), the cytotoxicity was 6.34% [at 0.29 µM].

As to `CCN(CC)CCCN(c1ccccc1)C1Cc2ccccc2C1`, the Potency result was “inactive”.

Regarding `O=C=NCc1cccc(CN=C=O)c1`, the cytotoxicity is -8.38% [at 15.8 µM].

For the molecule `COc1ccc(C#N)cc1`, the Potency result is “inactive”.

For `CCCCCCCCC(C)=O`, the Potency result is “inactive”.

In the case of `CCc1ccc(O)c(C(C)(C)C)c1`, the Potency result was “inactive”.

Regarding `CCCCCCCC/C=C\CCCCCCCC(=O)OCCOC(=O)CCCCCCC/C=C\CCCCCCCC`, the Potency result was “inactive”.

Take `CCCCCCCCCCCCCc1ccccc1`: the Potency result is “inactive”.

For `CCOC(=O)CN`, the Potency result is “inactive”.

Take `Cc1c(C(=O)O)cccc1[N+](=O)[O-]`: the Potency entry is “inactive”.

With `CCc1ccc(C)nc1`, the Potency result was “inactive”.

Regarding `COc1cccc(O)c1`, the Potency entry is “inactive”.

With `CC(=O)O[C@@H]1C[C@@H]2CC[C@@]1(C)C2(C)C`, the Potency result was “inactive”.

For `OCCN1CN(CCO)CN(CCO)C1`, the Potency entry is “inactive”.

Regarding `CCCCCCCC(C)=O`, the Potency result is “inactive”.

Consider `CCCCCCCC(OC)OC`, for which the Potency result was “inactive”.

On to `C=CC(C)C#N` (configuration not stated), for which the Potency entry was “inactive”.

On to `CCC(=O)OCCc1ccccc1`, for which the Potency result is “inactive”.

Consider `O=S(O)O`, for which the cytotoxicity was -3.65% [at 15.8 µM].

The values above are taken from PubChem BioAssay (Tox21).
